Some test systems named below: SK-MEL-2 melanoma; EKVX NSCLC; SN12C renal; UO-31 renal; TK-10 renal; ACHN renal; CAKI-1 renal; A498 renal; CCRF-CEM leukemia; MOLT-4 leukemia; RPMI-8226 leukemia; OVCAR-5 ovarian; OVCAR-4 ovarian; SK-OV-3 ovarian; IGROV1 ovarian; OVCAR-3 ovarian; NCI/ADR-RES ovarian; SR leukemia; OVCAR-8 ovarian; HS 578T breast.
Holding throughout (assay): NCI-60 one-dose screen, 48 h (100 = growth as untreated, 0 = no growth, -100 = all killed)
Common to all, as to details: 10 µM unless noted

Compounds without any hit were thinned out: in the full panel of roughly 83,000, 20% have a hit.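 Values shown are percent growth following 48 h exposure of cells in 96-well plates to a single concentration of compound; below 10 was considered active.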 A number with no mark means an inactive call. Activity calls are given as the source filed them.

Consider `CC(C)(C)CC(C)(C)Nc1c(-c2ccc(-c3ccccc3)cc2)nc2cnccn12`, for which the growth with SK-MEL-2 melanoma was 72.2%; in the assay with EKVX NSCLC, 92.7%; with SN12C renal it was 98.7%; in the assay on UO-31 renal, 68.8%; in the assay on TK-10 renal, 86.6%; in the assay on ACHN renal it was 100%. For the same compound, the growth in the assay with CAKI-1 renal is 76.1%; in the assay with A498 renal, 75.9%; in the assay with CCRF-CEM leukemia, 72.9%; in the assay with MOLT-4 leukemia, 62.5%; with RPMI-8226 leukemia it was 68.7%; in the assay on OVCAR-5 ovarian it was 88.1%. Also, the growth is -26.5% (active) in the assay with OVCAR-4 ovarian; 76.3% in the assay with SK-OV-3 ovarian; 66% in the assay on IGROV1 ovarian; 90.2% in the assay with OVCAR-3 ovarian; 97.7% in the assay on NCI/ADR-RES ovarian.

As to `Oc1[nH]c2ccccc2c1/C=c1/cc2c(c(-c3ccc(F)cc3)n1)=Nc1ccccc1-2`, the growth in the assay on SK-MEL-2 melanoma was -3.73% (active); in the assay on EKVX NSCLC it was 38.2%; in the assay on SN12C renal, -0.749% (active); in the assay on UO-31 renal, -12.1% (active); in the assay with TK-10 renal, 16.3%; with ACHN renal, -43.4% (active). For the same compound, the growth was 14.8% with CAKI-1 renal; -4.07% (active) in the assay on A498 renal; -15.6% (active) in the assay on MOLT-4 leukemia; 10% in the assay with SR leukemia; -40.5% (active) in the assay with RPMI-8226 leukemia; -19.6% (active) in the assay on OVCAR-8 ovarian. Further, the growth with OVCAR-5 ovarian was 0.0696% (active); in the assay on OVCAR-4 ovarian, -65.1% (active); in the assay on SK-OV-3 ovarian, -7.93% (active); in the assay with IGROV1 ovarian it was -7.94% (active); with OVCAR-3 ovarian it was -77% (active); in the assay with HS 578T breast, -7.82% (active). For the same compound, the growth in the assay on NCI/ADR-RES ovarian is -18.7% (active).

In the case of `Cc1c(Cl)cccc1NS(=O)(=O)c1ccccc1`, the growth was 132% in the assay with SK-MEL-2 melanoma; 114% with EKVX NSCLC; 103% with SN12C renal; 90.4% in the assay on UO-31 renal; 104% in the assay with TK-10 renal; 98.4% with ACHN renal. Moreover, the growth in the assay on CAKI-1 renal was 116%; with CCRF-CEM leukemia it was 124%; in the assay on MOLT-4 leukemia it was 102%; in the assay on SR leukemia it was 113%; with RPMI-8226 leukemia, 123%; with OVCAR-8 ovarian it was 112%. Moreover, the growth in the assay with OVCAR-5 ovarian is 92%; with OVCAR-4 ovarian it was 73.3%; in the assay with SK-OV-3 ovarian it was 105%; in the assay on IGROV1 ovarian it was 114%; in the assay with OVCAR-3 ovarian, 100%; in the assay with HS 578T breast it was 102%. Further, the growth in the assay with NCI/ADR-RES ovarian was 104%.

As to `O=C1C=CC(=Nc2cc(Br)c(O)c(Br)c2)C=C1`, the growth in the assay with SK-MEL-2 melanoma was 65.2%; in the assay with EKVX NSCLC, 90.7%; with SN12C renal it was 78.7%; in the assay with UO-31 renal it was 56.3%; in the assay with TK-10 renal, 93.8%; with ACHN renal, 68.4%. In addition, the growth was 82.8% in the assay on CAKI-1 renal; 97.2% in the assay on A498 renal; -28.9% (active) in the assay on MOLT-4 leukemia; -18.9% (active) with RPMI-8226 leukemia; 66.7% in the assay with OVCAR-8 ovarian; 94.7% in the assay on OVCAR-5 ovarian. For the same compound, the growth in the assay with OVCAR-4 ovarian was 50.1%; in the assay with SK-OV-3 ovarian it was 117%; with IGROV1 ovarian, 72.1%; in the assay with OVCAR-3 ovarian, 32%; with HS 578T breast, 83.8%; in the assay with NCI/ADR-RES ovarian it was 63.9%.

Regarding `C=CC(=O)N[C@@H](Cc1ccc(-c2cc(Cl)cc(Cl)c2)cc1)[C@@H](O)[C@H](O)C(=O)O`, the growth in the assay with SK-MEL-2 melanoma is 97%; in the assay with EKVX NSCLC, 93%; in the assay with SN12C renal it was 95.7%; with UO-31 renal, 84%; in the assay with TK-10 renal, 99.3%; in the assay on ACHN renal, 100%. For the same compound, the growth is 91.6% in the assay on CAKI-1 renal; 105% with CCRF-CEM leukemia; 93.3% in the assay with MOLT-4 leukemia; 92.8% in the assay on SR leukemia; 105% with RPMI-8226 leukemia; 85.9% in the assay on OVCAR-8 ovarian. The growth was 86.8% in the assay on OVCAR-5 ovarian; 99.9% in the assay with OVCAR-4 ovarian; 91.6% with SK-OV-3 ovarian; 105% in the assay with IGROV1 ovarian; 114% in the assay on OVCAR-3 ovarian; 92.9% with HS 578T breast. In addition, the growth with NCI/ADR-RES ovarian was 95.6%.

With `CCn1c(Sc2nnc(NC(C)=O)s2)nc2c1c(=O)n(C)c(=O)n2C`, the growth is 103% in the assay on SK-MEL-2 melanoma; 88.3% in the assay on EKVX NSCLC; 94% with SN12C renal; 83.5% in the assay on UO-31 renal; 103% in the assay with TK-10 renal; 95.5% in the assay on ACHN renal. For the same compound, the growth in the assay with CAKI-1 renal is 93.7%; in the assay with CCRF-CEM leukemia it was 112%; with MOLT-4 leukemia, 113%; in the assay with SR leukemia it was 98.1%; in the assay on RPMI-8226 leukemia, 118%; in the assay with OVCAR-8 ovarian, 99.7%. For the same compound, the growth is 90.3% with OVCAR-5 ovarian; 101% with OVCAR-4 ovarian; 98.2% in the assay on IGROV1 ovarian; 93.1% in the assay on OVCAR-3 ovarian; 86.2% in the assay with HS 578T breast; 89.5% with NCI/ADR-RES ovarian.

Regarding `O=C(/C=C/C12c3ccccc3C(c3ccccc31)C1C(=O)NC(=O)C12)c1ccccc1` (stereo not given), the growth in the assay on SK-MEL-2 melanoma is 30.9%; in the assay with EKVX NSCLC it was 21%; in the assay with SN12C renal, 18.8%; with UO-31 renal it was 39.7%; with TK-10 renal, 44.3%; with ACHN renal, 32.7%. The growth with CAKI-1 renal is 45.2%; in the assay on CCRF-CEM leukemia it was 12.6%; in the assay on MOLT-4 leukemia it was 16.6%; with SR leukemia, 20.9%; with RPMI-8226 leukemia, 5.51% (active); in the assay on OVCAR-8 ovarian, 27.3%. Moreover, the growth with OVCAR-5 ovarian is 26.4%; in the assay on OVCAR-4 ovarian it was 39.4%; in the assay with IGROV1 ovarian, 19.8%; in the assay on OVCAR-3 ovarian it was 2.7% (active); in the assay on HS 578T breast it was 14.4%; in the assay with NCI/ADR-RES ovarian, 5.9% (active).

Take `N#C/C(=C\c1ccc(Br)cc1)n1nnc2cc(Cl)c(Cl)cc21`: the growth with SK-MEL-2 melanoma was 33.9%; with EKVX NSCLC, 59.6%; in the assay on SN12C renal, 35%; in the assay on UO-31 renal, 35.1%; in the assay with TK-10 renal, 59.6%; in the assay on ACHN renal it was 41%. In addition, the growth was 21.9% with CAKI-1 renal; 8.21% (active) in the assay with CCRF-CEM leukemia; 6.13% (active) with MOLT-4 leukemia; 10% with SR leukemia; 22.2% in the assay with OVCAR-8 ovarian; 46.2% in the assay on OVCAR-5 ovarian. Further, the growth with OVCAR-4 ovarian was 21.6%; with IGROV1 ovarian, 23.3%; in the assay with OVCAR-3 ovarian it was 5.17% (active); in the assay on HS 578T breast, 51.3%; with NCI/ADR-RES ovarian, 7.03% (active).
